We go through eight compounds from PubChem BioAssay (NCI).

Each structure is given as a SMILES string. Compounds without any hit were thinned out: in the full panel of roughly 83,000, 20% have a hit.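 Cell lines were cultured in 96-well plates, exposed to a single compound concentration, and assessed for percent growth 48 hours later.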 A number with no mark means an inactive call. Active and inactive are the calls of the source. The calls were made as follows: active = growth percent below 10; inactive = the rest.

What all share (experiment): NCI-60 one-dose screen, 48 h (100 = growth as untreated, 0 = no growth, -100 = all killed)
Assay [1] has as its system NCI-H23 lung. The following applies: 10 µM unless noted.
In assay [2] the test system is NCI-H226 lung. The note with it: 10 µM unless noted.
The test system of assay [3] is NCI-H322M lung. The following applies: 10 µM unless noted.
Assay [4] deals with HOP-62 NSCLC. The following applies: 10 µM unless noted.
Assay [5] deals with NCI-H460 lung. The note with it: 10 µM unless noted.
In assay [6] the test system is HOP-92 NSCLC. The following applies: 10 µM.
Assay [7] concerns NCI-H522 lung. The note with it: 10 µM unless noted.
For assay [8], the system named is A549/ATCC NSCLC. The following applies: 10 µM unless noted.
In assay [9] the test system is 786-0 renal. The following applies: 10 µM unless noted.
Assay [10] relates to COLO 205 colon. The following applies: 10 µM unless noted.
The subject of assay [11] is DU-145 prostate. The following applies: 10 µM unless noted.
For assay [12], the system named is K-562 leukemia. The following applies: 10 µM unless noted.
Assay [13] relates to MALME-3M melanoma. The following applies: 10 µM unless noted.
The test system of assay [14] is MDA-MB-231 breast. The note with it: 10 µM unless noted.
Assay [15] deals with SF-268 CNS. The following applies: 10 µM unless noted.
The test system of assay [16] is SF-295 CNS. The following applies: 10 µM unless noted.
Assay [17] has as its system SF-539 CNS. The following applies: 10 µM unless noted.
The test system of assay [18] is UACC-257 melanoma. The note with it: 10 µM unless noted.

As to `COC(=O)C[Se]C(=O)Cc1c(C)n(C(=O)c2ccc(Cl)cc2)c2ccc(OC)cc12`, the growth in assay [1] is 11.5%; in assay [2] it was 52.8%; in assay [3], 44.7%; in [4], 25.4%; in assay [5] it was 16.3%; in assay [6], 53.2%. The growth in assay [7] is 44.8%; in assay [8] it was 18.7%; in assay [9], 83.3%; in [10], 49.5%; in [11] it was 25.6%; in assay [12], 54%. Besides, the growth was 46.5% in assay [13]; 30.9% in assay [14]; 40.7% in assay [15]; 9.86% (active) in assay [16]; 39.9% in assay [17]; 65.2% in assay [18].
`CNC(=O)c1c(NC(=O)c2ccccc2C(F)(F)F)sc2c1CCC(=O)C2`: the growth is 13.9% in assay [1]; 64.2% in assay [2]; 105% in assay [3]; 98.6% in assay [4]; 57.4% in assay [5]; 1.45% (active) in [6]. For the same compound, the growth in [7] is 3.39% (active); in [8], 70.9%; in assay [9], 39.6%; in [10] it was 16.2%; in assay [11], 99.9%; in assay [12], 12.9%. Besides, the growth in [13] is 54%; in assay [14], 26.5%; in assay [15], 33.2%; in assay [16], 82.2%; in assay [17] it was 14.5%; in assay [18], 72.4%.
As for `NC(N)=Nc1ccc(Oc2cccc(NC(N)=Nc3ccc(I)cc3F)c2)cn1`, the growth in [1] is 52.2%; in [2], 84.3%; in [3], 53.1%; in [4] it was 66.9%; in [5], 40.6%; in [6], -3.49% (active). Further, the growth in [7] is 41.2%; in [8], 57.9%; in assay [9], 80.8%; in assay [10] it was 39.7%; in [11] it was 88.3%; in assay [12], 46.1%. Further, the growth in [13] is 75.5%; in assay [14] it was 62.8%; in [15] it was 36.3%; in [16], 47.3%; in assay [17] it was 60.3%; in assay [18], 75.6%.
In the case of `CCCCCc1ccc(S(=O)(=O)Nc2cccc(-c3csc(NC(=O)CN4CCN(C)CC4)n3)c2)cc1`, the growth in assay [1] is 95.1%; in assay [2], 93.3%; in assay [3], 100%; in [4], 89.5%; in assay [5], 21.5%; in assay [6], 62.3%. Also, the growth in [7] was 89.5%; in assay [8], 79.7%; in [9], 63.8%; in assay [10], 31%; in assay [11], 82.4%; in assay [12], 7.06% (active). The growth was 45.7% in [13]; 74.2% in [14]; 78.4% in assay [15]; 104% in assay [16]; 82.9% in assay [17]; 93% in [18].
`CCC1=Cc2cc(OC)ccc2OC12C=Cc1cc(OC)ccc1O2` (centres undefined): the growth was 17% in assay [1]; 65.4% in [2]; 50.2% in assay [3]; 64.3% in assay [4]; 4.15% (active) in assay [5]; 57.3% in assay [6]. The growth in assay [7] is -23.9% (active); in assay [8], 26.5%; in [9], 37.3%; in assay [10], -6.28% (active); in assay [11], 19.9%; in assay [12], 12.6%. For the same compound, the growth in [13] was 58.4%; in assay [14] it was 34.9%; in assay [15], 39.2%; in [16] it was 15.7%; in assay [17], -23.7% (active); in assay [18], 79.6%.
As for `CCOC(=O)C(=O)CC(=O)N1C(=S)NC(=O)C1CC(C)C` (centres undefined), the growth was 88.3% in assay [1]; 99.1% in assay [2]; 96.8% in assay [3]; 101% in assay [4]; 110% in assay [5]; 99.6% in [6]. In addition, the growth in assay [7] is 100%; in [8], 103%; in [9], 96.1%; in assay [10], 107%; in assay [11], 108%; in assay [12], 107%. Besides, the growth in [13] is 101%; in [14] it was 101%; in assay [15], 94.8%; in assay [16], 102%; in assay [17], 96.1%; in [18], 102%.
In the case of `O=C(NCc1ncc[nH]1)c1ccc(-c2nc3ccc4[nH]ncc4c3c3c2CCCC3)cc1`, the growth in assay [1] is 14.4%; in assay [2], 36%; in assay [3] it was 21.4%; in assay [4], 17.8%; in assay [5], 8.85% (active); in [6] it was -7.23% (active). Also, the growth in [7] was -65% (active); in [8], 48.2%; in [9], 25.4%; in [10] it was -10.4% (active); in [11], 21.6%; in [12], 14.7%. Moreover, the growth in assay [13] is -14.7% (active); in assay [14], 10% (active); in [15] it was 3.81% (active); in assay [16] it was 31.5%; in [17], -2.48% (active); in [18] it was 27%.
Take `COc1cc(-c2nnc(SCc3ccc(O)c4ncccc34)n2-c2ccccc2)cc(OC)c1OC`: the growth is 9.25% (active) in assay [1]; 8.85% (active) in assay [2]; 19.2% in assay [3]; 6.41% (active) in assay [4]; -29.8% (active) in [5]; -12.5% (active) in assay [6]. Moreover, the growth in assay [7] is -8.34% (active); in assay [8] it was 0.31% (active); in assay [9], 8.31% (active); in assay [10], 10.1%; in assay [11], 15.2%; in assay [12], 4.83% (active). Also, the growth in assay [13] was -4.75% (active); in assay [14], 24.7%; in assay [15], 8.87% (active); in assay [16], 0.13% (active); in assay [17], 0.686% (active); in [18], -18.1% (active).
